The values below come from the supplement of paper PMC10732440.

± gives the standard deviation of the averaged measurements.

In the first assay the test system is Caenorhabditis elegans N2 infected with Nematocida parisii ERTm1. In words: progeny production relative to DMSO uninfected control; higher = more progeny despite microsporidia infection (inhibition of infection with low host toxicity). The conditions noted are these: infection time 6 days; 40 µM. As for the experimental part: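 Bleach-synchronised C. elegans N2 L1 larvae (100 per well) were grown in 96-well plates in K-medium with 5x E. coli OP50 and 15,000 N. parisii spores/uL, plus Pandemic Response Box compound at 100 uM or 40 uM (1% DMSO), for 6 days at 21 C with shaking. Worms were stained with Rose Bengal, scanned on a flatbed scanner and counted with WorMachine. Progeny production is given as % of the DMSO uninfected control (triplicate wells), so higher values mean the compound restores progeny despite infection.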
Regarding `O=C(Nc1ccccc1)N(Cc1cc(Br)ccc1O)c1ccc(F)cc1`, the progeny production is 3.85 ± 1%.

On to `CO/N=C(\C(=O)N[C@@H]1C(=O)N2C(C(=O)OCOC(=O)C(C)(C)C)=C(/C=C\c3scnc3C)CS[C@H]12)c1csc(N)n1`, for which the progeny production is 4.46 ± 2.2%.

In the case of `O=c1oc2ccc(Br)cc2cc1CSc1ncc[nH]1`, the progeny production was 6.6 ± 2.9%.

The compound `CC(C)(C)NC(=O)[C@@H]1CN(Cc2cnc3occc3c2)CCN1C[C@@H](O)C[C@@H](Cc1ccccc1)C(=O)N[C@H]1c2ccccc2C[C@H]1O` registered a progeny production of 8.87 ± 0.17%.

For `O=C(O)c1cc(-c2ccccc2)nc2ccccc12`, the progeny production was 6.15 ± 0.79%.

Compound `Clc1cc2nc(C3CCNCC3)n(Cc3ccc(CNCCc4c[nH]cn4)cc3)c2cc1Cl` registered a progeny production of 7.61 ± 2.7%.

`CC(=O)O[C@H]1C[C@@]2(C)[C@@H](C[C@@H](O)[C@H]3[C@@]4(C)CC[C@@H](O)[C@@H](C)[C@@H]4CC[C@@]32C)/C1=C(\CCC=C(C)C)C(=O)O` came in with a progeny production of 6.24 ± 2.3%.

The compound `COc1ccc2nc(-c3ccccc3)cc(O)c2c1` yielded a progeny production of 10.7 ± 7.9%.

The compound `O=C(O)C[C@H]1CC[C@H](c2ccc(-c3ccc(Nc4ccc(C(F)(F)F)nc4)cn3)cc2)CC1` displayed a progeny production of 4.2 ± 3.2%.

As for `CC(=O)N[C@H](C)C(=O)N[C@H](Cc1ccccc1)C(=O)O`, the progeny production was determined as 9.08 ± 7.2%.

Compound `CC(C)(C)c1ccc(C(=O)NC(=O)N2CCCc3ccccc32)cc1` registered a progeny production of 4.23 ± 2.6%.

For the compound `CCc1cc(CCCOc2c(C)cc(-c3noc(C(F)(F)F)n3)cc2C)on1`, the progeny production came out at 5.28 ± 4%.

`NNC(=O)c1ccncc1` yielded a progeny production of 12.3 ± 5.7%.

On to `COc1cc2c(O)c3c(c(-c4ccc5c(c4)OCO5)c2cc1OC)C(=O)OC3`, for which the progeny production was found to be 4.37 ± 1.7%.

As to `COc1nc2ccc(Br)cc2cc1[C@@H](c1ccccc1)[C@@](O)(CCN(C)C)c1cccc2ccccc12`, the progeny production was 7.24 ± 3.5%.

`CCCCc1ccc(-c2nc(C)c(C(=O)OC)s2)cc1`: the progeny production stood at 4.25 ± 0.74%.

As for `Cc1[nH]c2ccccc2c1CCNCc1ccc(/C=C/C(=O)NO)cc1`, the progeny production is 6.83 ± 2.5%.

Compound `O=C(/C(=C/c1ccc(Cl)cc1Cl)n1ccnc1)c1ccc(Cl)cc1` registered a progeny production of 24.5 ± 2.2%.

For the compound `NC1C2CC3CC(C2)CC1C3` (stereo not given), the progeny production was determined as 4.96 ± 2.6%.

As for `CC(=N)N1CC[C@H](SC2=C(C(=O)O)N3C(=O)[C@@H]([C@@H](C)O)[C@H]3C2)C1`, the progeny production turned out to be 4.18 ± 0.82%.

The assay is the same for the next values; noted with them: infection time 6 days; 100 µM.
In turn, `O=C(Nc1ccccc1)N(Cc1cc(Br)ccc1O)c1ccc(F)cc1` registered a progeny production of 17.4 ± 13%.

For the compound `CO/N=C(\C(=O)N[C@@H]1C(=O)N2C(C(=O)OCOC(=O)C(C)(C)C)=C(/C=C\c3scnc3C)CS[C@H]12)c1csc(N)n1`, the progeny production was 13.1 ± 5.6%.

As for `O=c1oc2ccc(Br)cc2cc1CSc1ncc[nH]1`, the progeny production was 11.1 ± 7.2%.

With `CC(C)(C)NC(=O)[C@@H]1CN(Cc2cnc3occc3c2)CCN1C[C@@H](O)C[C@@H](Cc1ccccc1)C(=O)N[C@H]1c2ccccc2C[C@H]1O`, the progeny production amounted to 8.42 ± 0.9%.

Compound `O=C(O)c1cc(-c2ccccc2)nc2ccccc12` registered a progeny production of 6.83 ± 4.5%.

Compound `Clc1cc2nc(C3CCNCC3)n(Cc3ccc(CNCCc4c[nH]cn4)cc3)c2cc1Cl` registered a progeny production of 10.3 ± 7.1%.

As to `CC(=O)O[C@H]1C[C@@]2(C)[C@@H](C[C@@H](O)[C@H]3[C@@]4(C)CC[C@@H](O)[C@@H](C)[C@@H]4CC[C@@]32C)/C1=C(\CCC=C(C)C)C(=O)O`, the progeny production was 16.9 ± 9.1%.

The compound `COc1ccc2nc(-c3ccccc3)cc(O)c2c1` came in with a progeny production of 8.32 ± 3.4%.

`O=C(O)C[C@H]1CC[C@H](c2ccc(-c3ccc(Nc4ccc(C(F)(F)F)nc4)cn3)cc2)CC1` yielded a progeny production of 10.5 ± 6.4%.

In turn, `CC(=O)N[C@H](C)C(=O)N[C@H](Cc1ccccc1)C(=O)O` gave a progeny production of 10 ± 3.2%.

As to `CC(C)(C)c1ccc(C(=O)NC(=O)N2CCCc3ccccc32)cc1`, the progeny production stood at 22.1 ± 18%.

`CCc1cc(CCCOc2c(C)cc(-c3noc(C(F)(F)F)n3)cc2C)on1` registered a progeny production of 12.5 ± 14%.

`NNC(=O)c1ccncc1`: the progeny production is 14.7 ± 5.8%.

Consider `COc1cc2c(O)c3c(c(-c4ccc5c(c4)OCO5)c2cc1OC)C(=O)OC3`, for which the progeny production worked out at 3.64 ± 3.2%.

Turning to `COc1nc2ccc(Br)cc2cc1[C@@H](c1ccccc1)[C@@](O)(CCN(C)C)c1cccc2ccccc12`, the progeny production was found to be 14.3 ± 4.9%.

In turn, `CCCCc1ccc(-c2nc(C)c(C(=O)OC)s2)cc1` yielded a progeny production of 12.2 ± 3.7%.

In the case of `Cc1[nH]c2ccccc2c1CCNCc1ccc(/C=C/C(=O)NO)cc1`, the progeny production amounted to 9.79 ± 7.8%.

Compound `O=C(/C(=C/c1ccc(Cl)cc1Cl)n1ccnc1)c1ccc(Cl)cc1` yielded a progeny production of 89.8 ± 17%.

With `NC1C2CC3CC(C2)CC1C3` (stereo not given), the progeny production worked out at 13.2 ± 3.6%.

Compound `CC(=N)N1CC[C@H](SC2=C(C(=O)O)N3C(=O)[C@@H]([C@@H](C)O)[C@H]3C2)C1` returned a progeny production of 11.1 ± 7.9%.
